In PubChem BioAssay (EPA / NIEHS):
The source made the active and inactive calls. Rule for the calls: active = hit-call score of the fitted dose curve at least 0.9, where 1 is the maximum; inactive = score below 0.9.

Assays:
[1] = read-out: Thrombomodulin, THBD (gene 7056); assay: BSK_CASM3C_Thrombomodulin: BioMAP Diversity Plus: CASM3C Assay for Thrombomodulin Biomarker Activity (AID 2283051); conditions: primary human coronary artery smooth muscle cells; actives raise or lower the signal;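 note: thrombomodulin protein level measured by ELISA 24 h after dosing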
[2] = read-out: Tissue Factor, F3 (gene 2152); assay: BSK_CASM3C_TissueFactor: BioMAP Diversity Plus: CASM3C Assay for Tissue Factor Biomarker Activity (AID 2283052); conditions: primary human coronary artery smooth muscle cells; actives raise or lower the signal;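 note: cell surface tissue factor protein level read by ELISA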
[3] = read-out: Interferon-gamma inducible Protein 10 (IP10), CXCL10 (gene 3627); assay: BSK_hDFCGF_IP10: BioMAP Diversity Plus: hDFCGF Assay for Interferon-gamma inducible Protein 10 (IP10) Biomarker Activity (AID 2283053); conditions: primary human foreskin fibroblasts; actives raise or lower the signal
Summary of the method: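 Human foreskin fibroblast primary cells (hDFCGF system) were dosed with chemical and assayed at 24 h; IP-10 measured by ELISA. Activity fitted bidirectionally relative to DMSO negative control as baseline.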

[4] = read-out: Urokinase-type plasminogen activator receptor (uPAR), PLAUR (gene 5329); assay: BSK_CASM3C_uPAR: BioMAP Diversity Plus: CASM3C Assay for Urokinase-type plasminogen activator receptor (uPAR) Biomarker Activity (AID 2283054); conditions: primary human coronary artery smooth muscle cells; actives raise or lower the signal;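 note: cell-surface uPAR protein level quantified by ELISA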
[5] = read-out: Vascular cell adhesion molecule 1 (VCAM1), VCAM1 (gene 7412); assay: BSK_CASM3C_VCAM1: BioMAP Diversity Plus: CASM3C Assay for Vascular cell adhesion molecule 1 (VCAM1) Biomarker Activity (AID 2283055); conditions: primary human coronary artery smooth muscle cells; actives raise or lower the signal;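 note: VCAM-1 protein level quantified by ELISA on the cells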
[6] = read-out: Collagen III, COL3A1 (gene 1281); assay: BSK_hDFCGF_CollagenIII: BioMAP Diversity Plus: hDFCGF Assay for Collagen III Biomarker Activity (AID 2283056); conditions: primary human foreskin fibroblasts; actives raise or lower the signal
Summary of the method: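 ELISA read-out of collagen III from human skin fibroblast cultures sampled 24 h post-dosing. Values were derived by bidirectional fitting relative to the DMSO vehicle control.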

[7] = read-out: Epidermal growth factor receptor (EGFR), EGFR (gene 1956); assay: BSK_hDFCGF_EGFR: BioMAP Diversity Plus: hDFCGF Assay for Epidermal growth factor receptor (EGFR) Biomarker Activity (AID 2283057); conditions: primary human foreskin fibroblasts; actives raise or lower the signal
Summary of the method: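 Primary human foreskin fibroblasts were exposed to compound for 24 h, after which cell-surface EGFR was quantified by ELISA. Activity was fitted bidirectionally against the DMSO negative control as baseline.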

[8] = read-out: Interleukin-8 (IL8), CXCL8 (gene 3576); assay: BSK_hDFCGF_IL8: BioMAP Diversity Plus: hDFCGF Assay for Interleukin-8 (IL8) Biomarker Activity (AID 2283058); conditions: primary human foreskin fibroblasts; actives raise or lower the signal
Summary of the method: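 Cells used are human skin primary fibroblasts. Chemical is added, cultures run 24 h, then IL-8 is quantified by ELISA, and gain or loss versus DMSO control is fitted in both directions.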

[9] = BSK_hDFCGF_Proliferation: Cell Proliferation Assessment in the BioMAP Diversity Plus: hDFCGF Assay (AID 2283059); conditions: primary human foreskin fibroblasts;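 note: curves fitted for both rise and fall of signal versus DMSO baseline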
Summary of the method: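 Primary human foreskin fibroblasts, sub-confluent; […]; 10% TCA fix, 0.1% SRB stain, A560 total protein. Gain/loss fitted bidirectionally vs DMSO control.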

[10] = read-out: Macrophage colony-stimulating factor (MCSF), CSF1 (gene 1435); assay: BSK_hDFCGF_MCSF: BioMAP Diversity Plus: hDFCGF Assay for Macrophage colony-stimulating factor (MCSF) Biomarker Activity (AID 2283060); conditions: primary human foreskin fibroblasts; actives raise or lower the signal
Summary of the method: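 Primary human foreskin fibroblasts dosed with chemical; 24 h later, M-CSF quantified by ELISA; curves fitted in both directions vs DMSO negative control.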

[11] = BSK_hDFCGF_SRB: Viability Assessment in the BioMAP Diversity Plus: hDFCGF Assay (AID 2283061); conditions: primary human foreskin fibroblasts;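 note: cells exposed to compound for 24 h before the read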
Summary of the method: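 Readout is SRB absorbance at 560 nm, reflecting total protein in parallel cultures of human foreskin fibroblasts harvested 24 h after chemical dosing. Activity was fitted bidirectionally relative to DMSO.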

[12] = read-out: TIMP metallopeptidase inhibitor 1 (TIMP1), TIMP1 (gene 7076); assay: BSK_hDFCGF_TIMP1: BioMAP Diversity Plus: hDFCGF Assay for TIMP metallopeptidase inhibitor 1 (TIMP1) Biomarker Activity (AID 2283062); conditions: primary human foreskin fibroblasts; actives raise or lower the signal
Summary of the method: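 Human skin fibroblasts (primary), hDFCGF system; compound exposure 24 h; TIMP-1 by ELISA; bidirectional fit vs DMSO negative control; overt cytotoxicity by SRB in parallel wells.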

[13] = read-out: Monokine induced gamma interferon (MIG), CXCL9 (gene 4283); assay: BSK_hDFCGF_MIG: BioMAP Diversity Plus: hDFCGF Assay for Monokine induced gamma interferon (MIG) Biomarker Activity (AID 2283063); conditions: primary human foreskin fibroblasts; actives raise or lower the signal
Summary of the method: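 Chemicals were added to primary human foreskin fibroblast cultures, which were sampled 24 h later. MIG levels were then quantified by ELISA and responses fitted in both directions relative to DMSO.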

[14] = read-out: Matrix Metallopeptidase 1 (MMP1), MMP1 (gene 4312); assay: BSK_hDFCGF_MMP1: BioMAP Diversity Plus: hDFCGF Assay for Matrix Metallopeptidase 1 (MMP1) Biomarker Activity (AID 2283064); conditions: primary human foreskin fibroblasts; actives raise or lower the signal
Summary of the method: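 Primary human foreskin fibroblasts in the hDFCGF system were dosed with test chemical, and MMP1 was measured by ELISA 24 h later. Values come from bidirectional curve fitting against the DMSO baseline.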

[15] = read-out: Vascular cell adhesion molecule 1 (VCAM1), VCAM1 (gene 7412); assay: BSK_hDFCGF_VCAM1: BioMAP Diversity Plus: hDFCGF Assay for Vascular cell adhesion molecule 1 (VCAM1) Biomarker Activity (AID 2283065); conditions: primary human foreskin fibroblasts; actives raise or lower the signal;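 for AC50: VCAM-1 protein level quantified by ELISA after 24 h chemical exposure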
Summary of the method: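 Human foreskin fibroblast primary cells, chemical exposure 24 h; VCAM-1 by ELISA; bidirectional fit, DMSO = negative control/baseline.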

[16] = read-out: Plasminogen activator inhibitor-1 (PAI1), SERPINE1 (gene 5054); assay: BSK_hDFCGF_PAI1: BioMAP Diversity Plus: hDFCGF Assay for Plasminogen activator inhibitor-1 (PAI1) Biomarker Activity (AID 2283066); conditions: primary human foreskin fibroblasts; actives raise or lower the signal
Summary of the method: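 Human foreskin fibroblasts in the hDFCGF system were dosed with compound for 24 h; PAI-1 was quantified by ELISA. Bidirectional curve fitting used DMSO as negative control and baseline.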

[17] = read-out: Intercellular Adhesion Molecule 1 (ICAM1), ICAM1 (gene 3383); assay: BSK_KF3CT_ICAM1: BioMAP Diversity Plus: KF3CT Assay for Intercellular Adhesion Molecule 1 (ICAM1) Biomarker Activity (AID 2283067); conditions: primary human keratinocytes with fibroblasts; actives raise or lower the signal
Summary of the method: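 ICAM-1 levels are measured by ELISA 24 h after dosing a primary human co-culture of keratinocytes and foreskin fibroblasts. Activity in either direction is fitted relative to DMSO vehicle.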

[18] = read-out: Interferon-gamma inducible Protein 10 (IP10), CXCL10 (gene 3627); assay: BSK_KF3CT_IP10: BioMAP Diversity Plus: KF3CT Assay for Interferon-gamma inducible Protein 10 (IP10) Biomarker Activity (AID 2283068); conditions: primary human keratinocytes with fibroblasts; actives raise or lower the signal
Summary of the method: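 In a primary skin co-culture of keratinocytes and fibroblasts, IP-10 is quantified by ELISA at 24 h after dosing. SRB staining of parallel wells monitors overt toxicity. Curves are fitted both directions against DMSO.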

[19] = BSK_KF3CT_SRB: Viability Assessment in the BioMAP Diversity Plus: KF3CT Assay (AID 2283069); conditions: primary human keratinocytes with fibroblasts;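 note: total protein by sulforhodamine B staining as a cytotoxicity measure; read 24 h after compound addition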
Summary of the method: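 Human primary keratinocyte plus foreskin fibroblast co-culture exposed to chemicals for 24 h. Total protein measured by 0.1% sulforhodamine B staining after 10% TCA fixation, read at 560 nm; bidirectional fitting versus DMSO baseline.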

[20] = read-out: Interleukin-1 alpha (IL1a), IL1A (gene 3552); assay: BSK_KF3CT_IL1a: BioMAP Diversity Plus: KF3CT Assay for Interleukin-1 alpha (IL1a) Biomarker Activity (AID 2283070); conditions: primary human keratinocytes with fibroblasts; actives raise or lower the signal
Summary of the method: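 Human keratinocyte plus foreskin fibroblast primary co-culture, sampled 24 h after chemical dosing. IL-1a measured by ELISA; responses fitted bidirectionally against DMSO baseline (negative control), so gain or loss of signal both count.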

Measured: AC50

CCCCCCCCCCCCO
inactive: [1] | [4]
active: [2] 32.3 µM | [3] 29.3 µM | [5] 31 µM | [6] 15.4 µM | [7] 19.8 µM | [8] 37.4 µM | [9] 26.5 µM | [10] 33.4 µM | [11] 30.6 µM | [12] 36.4 µM | [13] 33.3 µM | [14] 31 µM | [15] 25.8 µM | [16] 29.7 µM | [17] 32.7 µM | [18] 37.7 µM | [19] 32.8 µM | [20] 30.6 µM

C[C@]12CC[C@@H]3c4ccc(O)cc4CC[C@H]3[C@@H]1CC[C@H]2O
active: [5] 16 µM | [15] 15.4 µM
not listed: [6] | [16]
inactive: all other assays above

CCOC(=O)O[C@H](C)OC(=O)c1ccc2c(c1)cc(C(=O)NC1CCN(C(C)C)CC1)n2Cc1cc(-c2ccc(Cl)s2)on1
active: [1] 9.19 µM | [2] 7.43 µM | [3] 4.62 µM | [4] 6.27 µM | [5] 10.3 µM | [6] 4.13 µM | [7] 4.85 µM | [8] 6.12 µM | [9] 1.72 µM | [10] 5.16 µM | [11] 4.96 µM | [12] 4.35 µM | [13] 6.08 µM | [14] 6.2 µM | [15] 3.74 µM | [17] 9.05 µM | [18] 10.4 µM | [19] 6.24 µM | [20] 6.3 µM

CC[C@@H]1C[C@H](N(Cc2cc(C(F)(F)F)cc(C(F)(F)F)c2)C(C)=O)c2cc(C(F)(F)F)ccc2N1C(=O)OC(C)C
active: [3] 1.22 µM
not listed: [16]
inactive: all other assays above

Cc1ccc2oc(CN(Cc3ccccc3)C(=O)Nc3c(F)cc(F)cc3F)c(-c3ccc(Cl)cc3)c2c1
active: [3] 5.68 µM
not listed: [6] | [16]
inactive: all other assays above

CC/C(=C(/CC)c1ccc(O)cc1)c1ccc(O)cc1
inactive: [1] | [4] | [7] | [8]
active: [2] 11 µM | [3] 20 µM | [5] 20 µM | [6] 11.4 µM | [9] 7.02 µM | [10] 20 µM | [11] 25.7 µM | [12] 33.4 µM | [13] 28.1 µM | [14] 28.6 µM | [15] 13.6 µM | [16] 20 µM | [17] 31.8 µM | [18] 17.7 µM | [19] 25.3 µM | [20] 28 µM

Cc1occc1C(=O)Nc1ccc(C(=O)N2CCC(F)(F)/C(=C\C(=O)N3CCC(N4CCCCC4)CC3)c3ccccc32)cc1
not listed: [6] | [16]
inactive: all other assays above

O=C(O)c1ccccc1C(=O)OCc1ccccc1
not listed: [16]
inactive: all other assays above

COc1cc(C(=O)NC2CCN(C)CC2)ccc1Nc1ncc2c(n1)N(C1CCCC1)CC(F)(F)C(=O)N2C
active: [2] 14.2 µM | [3] 11.9 µM | [4] 24.2 µM | [5] 14.1 µM | [8] 23.8 µM | [9] 4.95 µM | [10] 14.9 µM | [11] 16 µM | [13] 6.25 µM | [14] 18.6 µM | [15] 2.79 µM | [16] 12.2 µM | [17] 18.6 µM | [18] 32.3 µM | [19] 30.8 µM | [20] 7.74 µM
inactive: [1] | [7] | [12]

CCN(Cc1cccnc1)C(=O)c1cccc(Cl)c1[C@]1(C)C(=O)N(Cc2ccc(OC)cc2OC)c2ccc(Cl)cc21
active: [3] 7.05 µM | [5] 5.43 µM | [7] 5.95 µM | [9] 5.1 µM | [10] 5.49 µM | [14] 5.9 µM | [18] 22.3 µM
not listed: [16]
inactive: all other assays above

CCO[Si](CCCNC(N)=O)(OCC)OCC
not listed: [3]
inactive: all other assays above
